Our source for the growth inhibition values is PubChem BioAssay (NCI).

The panel holds about 79,000 compounds, 15% with a hit somewhere; the sample as a whole holds those more often. Values without a mark were called inactive. Active and inactive are the calls of the source. Rule as the data show it: active = growth inhibition above about 70%; inactive = the rest.

The assay can be described thus: NCI Yeast Anticancer Drug Screen. Data for the wt1 strain (AID 149).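 Also: 0% = growth of vehicle-treated wt1 cultures.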 The following applies: S. cerevisiae wt1 strain (SPY 50644) growth inhibition, active compounds read high. As for the experimental part: Growth inhibition of yeast strains with defined genetic alterations is measured as a screen for potential anti-cancer activity. Selected strains with alterations in DNA damage repair or cell cycle control were exposed to compounds and growth inhibition was measured relative to vehicle treated controls. The strain used in this assay is wt1

Take `CC(O)CN1C(=O)c2cccc3cc([N+](=O)[O-])cc(c23)C1=O` (stereo not given): the growth inhibition is, setting by setting: (at 1.2 µM) -7%; (at 3.7 µM) 5%; (at 11.0 µM) 1%; (at 33.0 µM) -3%; (at 100.0 µM) 0%.
The like results for `COc1cc(C(C)C(C(=O)O)C(=O)C(=O)O)cc(OC)c1OC` (stereo not given) were, in that order, 0%, 2%, 3%, 4% and 5%.
As for `Cc1ccc2nc(N/N=C/c3ccc(C)s3)cc(C)c2c1`, the growth inhibition is -27% (at 1.2 µM); -18% (at 3.7 µM); 1% (at 11.0 µM); 99% (active) (at 33.0 µM); 94% (active) (at 100.0 µM).
As for `CNc1ccc2[nH]c3ccccc3c2c1`, the growth inhibition runs as follows: (at 1.2 µM) 0%; (at 3.7 µM) 0%; (at 11.0 µM) 1%; (at 33.0 µM) -4%; (at 100.0 µM) 28%.
Regarding `O=c1oc(C(C(F)(F)F)C(F)(F)F)nc2ccccc12`, the growth inhibition reads like this: (at 1.2 µM) 4%; (at 3.7 µM) 24%; (at 11.0 µM) 20%; (at 33.0 µM) 23%; (at 100.0 µM) 27%.
The like results for `CCOC(=O)c1[nH]c2cccc3c2c1CC(Br)C3=O` (stereo not given) were, in that order, -23%, -5%, -3%, 19% and 60%.
`Cc1ccc(P(c2ccc(C)cc2)c2ccc(C)cc2)cc1`: the growth inhibition (at 1.2 µM) was -25%; the growth inhibition (at 3.7 µM) is -12%; the growth inhibition (at 11.0 µM) is -5%; the growth inhibition (at 33.0 µM) was 1%; the growth inhibition (at 100.0 µM) is 7%.
The like results for `N=c1oc2ccccc2cc1-c1nc2ccccc2[nH]1` were, in that order, 1%, 9%, 15%, 28% and 45%.
